The results in this text go back to ChEMBL document CHEMBL3988442, “University of Dundee, Small-Polar-MMV Screening Library” (2021).

For some of these results: Results with a measured potency or affinity are listed apart.

Common to all, as to set-up: scale not given: direction of the effect not stated beside the values
The target of test [1] is Protein translocase subunit SecA (Escherichia coli (strain K12)) (UniProt P10408). The experiment in a line: Assay to Identify E. coli SecA ATPase Inhibitors. The class given is functional. The settings on record: 30 µM.
Chain of Protein translocase subunit SecA (Escherichia coli (strain K12)) (P10408 whole entry): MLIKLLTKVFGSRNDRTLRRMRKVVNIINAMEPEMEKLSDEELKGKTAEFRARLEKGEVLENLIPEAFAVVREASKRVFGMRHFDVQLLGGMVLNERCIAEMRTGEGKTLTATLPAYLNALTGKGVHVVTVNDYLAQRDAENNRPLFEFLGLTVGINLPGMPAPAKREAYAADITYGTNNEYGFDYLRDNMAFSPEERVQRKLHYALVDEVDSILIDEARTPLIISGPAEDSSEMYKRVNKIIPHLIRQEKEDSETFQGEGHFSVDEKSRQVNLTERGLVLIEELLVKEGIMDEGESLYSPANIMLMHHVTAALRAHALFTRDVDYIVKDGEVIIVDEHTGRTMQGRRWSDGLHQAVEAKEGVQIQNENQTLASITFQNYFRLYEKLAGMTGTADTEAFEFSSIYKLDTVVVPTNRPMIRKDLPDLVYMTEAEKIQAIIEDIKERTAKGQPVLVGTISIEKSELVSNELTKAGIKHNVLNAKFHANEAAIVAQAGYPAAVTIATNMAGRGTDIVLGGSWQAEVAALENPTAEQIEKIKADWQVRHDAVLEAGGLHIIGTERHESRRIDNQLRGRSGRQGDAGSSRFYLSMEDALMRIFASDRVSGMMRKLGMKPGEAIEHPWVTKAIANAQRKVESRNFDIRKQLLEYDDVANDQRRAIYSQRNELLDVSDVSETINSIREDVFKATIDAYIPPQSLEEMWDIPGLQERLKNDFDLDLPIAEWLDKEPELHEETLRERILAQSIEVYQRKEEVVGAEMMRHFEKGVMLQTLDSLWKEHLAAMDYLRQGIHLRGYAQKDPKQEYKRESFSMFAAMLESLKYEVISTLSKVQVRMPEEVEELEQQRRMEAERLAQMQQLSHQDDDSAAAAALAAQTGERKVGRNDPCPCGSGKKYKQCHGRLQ
The target in test [2] is T1, Ubiquitin-activating enzyme e1, putative (Leishmania donovani (strain BPK282A1)) (UniProt E9BSI1).
T1 sequence (whole entry): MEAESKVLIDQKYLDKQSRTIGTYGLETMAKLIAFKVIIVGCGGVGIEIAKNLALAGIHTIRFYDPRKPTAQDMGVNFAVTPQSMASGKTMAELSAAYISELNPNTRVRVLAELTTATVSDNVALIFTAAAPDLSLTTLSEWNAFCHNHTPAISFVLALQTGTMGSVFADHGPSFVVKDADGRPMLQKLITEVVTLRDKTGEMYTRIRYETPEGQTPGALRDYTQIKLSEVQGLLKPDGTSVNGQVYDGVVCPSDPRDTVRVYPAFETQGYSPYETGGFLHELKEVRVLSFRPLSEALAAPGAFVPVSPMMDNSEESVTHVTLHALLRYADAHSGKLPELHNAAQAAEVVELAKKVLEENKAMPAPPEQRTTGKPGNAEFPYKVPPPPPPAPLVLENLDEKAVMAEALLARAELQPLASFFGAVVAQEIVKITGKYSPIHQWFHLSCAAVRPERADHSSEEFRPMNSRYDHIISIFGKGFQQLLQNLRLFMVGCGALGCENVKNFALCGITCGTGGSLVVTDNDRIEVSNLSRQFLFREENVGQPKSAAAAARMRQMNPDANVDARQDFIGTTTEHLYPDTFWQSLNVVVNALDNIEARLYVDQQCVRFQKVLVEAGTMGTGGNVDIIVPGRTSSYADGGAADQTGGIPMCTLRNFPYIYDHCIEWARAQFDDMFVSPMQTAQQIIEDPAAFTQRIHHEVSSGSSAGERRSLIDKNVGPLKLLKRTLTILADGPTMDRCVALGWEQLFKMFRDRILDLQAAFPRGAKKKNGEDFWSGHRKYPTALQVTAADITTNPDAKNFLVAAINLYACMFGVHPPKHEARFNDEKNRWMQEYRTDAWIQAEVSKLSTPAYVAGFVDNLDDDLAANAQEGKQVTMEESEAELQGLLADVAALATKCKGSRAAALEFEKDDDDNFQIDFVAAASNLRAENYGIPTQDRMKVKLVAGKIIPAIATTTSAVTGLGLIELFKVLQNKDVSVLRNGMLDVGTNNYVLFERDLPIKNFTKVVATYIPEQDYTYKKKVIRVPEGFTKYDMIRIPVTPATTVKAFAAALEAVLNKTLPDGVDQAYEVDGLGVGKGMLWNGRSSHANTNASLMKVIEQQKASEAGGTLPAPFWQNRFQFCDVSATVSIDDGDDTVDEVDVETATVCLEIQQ
Description: Leishmania donovani Ubiquitin Activating Enzyme (LdE1). It counts as functional. Particulars: 30 µM.

Test [3] concerns the target AMP-activated protein kinase, AMPK (Homo sapiens) (UniProt P54646+O43741+P54619+Q9UGJ0+Q9Y478+Q13131+Q9UGI9). The experiment in a line: AMP-dependent Kinase enzyme assay. An in vitro enzyme assay that detects ADP turnover that is directly proportional to AMPK activity. This uses naive AMPK that is activated during the assay with MK-8722. The class given is functional. Particulars: 30 µM.

In test [4] the target is Sialic acid-binding Ig-like lectin 9 (Homo sapiens) (UniProt Q9Y336). Description: Hs-Siglec9 ALPHAscreen SOP 20170721. Particulars: 10 µM.
Chain of Sialic acid-binding Ig-like lectin 9 (Homo sapiens) (Q9Y336 whole entry): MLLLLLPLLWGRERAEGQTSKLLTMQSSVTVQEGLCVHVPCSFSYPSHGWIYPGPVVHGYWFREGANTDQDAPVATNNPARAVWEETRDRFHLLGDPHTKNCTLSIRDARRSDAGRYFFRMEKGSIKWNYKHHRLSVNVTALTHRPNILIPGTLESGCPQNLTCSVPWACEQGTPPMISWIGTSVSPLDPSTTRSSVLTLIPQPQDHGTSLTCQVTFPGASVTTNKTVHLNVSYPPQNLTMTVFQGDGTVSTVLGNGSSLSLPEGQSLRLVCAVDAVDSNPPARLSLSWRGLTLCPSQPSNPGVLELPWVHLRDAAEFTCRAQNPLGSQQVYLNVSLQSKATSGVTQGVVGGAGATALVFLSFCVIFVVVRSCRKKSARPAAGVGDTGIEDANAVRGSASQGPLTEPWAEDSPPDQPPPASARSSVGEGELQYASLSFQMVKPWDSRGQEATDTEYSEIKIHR
For another test, the system named is Trypanosoma cruzi. Description: Trypanosoma cruzi phosphomannomutase and mannose-1-phosphate guanylyltransferase assay. It counts as functional. The settings on record: 10 µM.
The target of test [5] is T2, Arginase-2, mitochondrial (Homo sapiens) (UniProt P78540).
T2 sequence (whole entry): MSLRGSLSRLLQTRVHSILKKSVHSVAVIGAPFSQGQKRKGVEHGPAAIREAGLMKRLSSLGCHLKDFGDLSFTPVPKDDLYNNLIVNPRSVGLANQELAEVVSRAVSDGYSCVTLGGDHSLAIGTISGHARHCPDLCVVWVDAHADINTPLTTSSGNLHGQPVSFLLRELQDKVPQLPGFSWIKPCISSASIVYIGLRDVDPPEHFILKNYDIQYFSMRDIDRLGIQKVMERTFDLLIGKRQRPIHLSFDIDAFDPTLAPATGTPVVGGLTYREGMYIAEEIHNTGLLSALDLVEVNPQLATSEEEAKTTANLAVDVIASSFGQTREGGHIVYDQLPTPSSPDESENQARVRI
Description: in vitro enzyme assay to detect the production of urea directly proportional to the activity of Arginase II. Note: in the data most compounds retested in dose-response had high values. Particulars: 33.3 µM. The class given is functional.

For test [6], the target named is T3, Proteasome subunit beta (Trypanosoma cruzi) (UniProt O96673).
T3 sequence (whole entry): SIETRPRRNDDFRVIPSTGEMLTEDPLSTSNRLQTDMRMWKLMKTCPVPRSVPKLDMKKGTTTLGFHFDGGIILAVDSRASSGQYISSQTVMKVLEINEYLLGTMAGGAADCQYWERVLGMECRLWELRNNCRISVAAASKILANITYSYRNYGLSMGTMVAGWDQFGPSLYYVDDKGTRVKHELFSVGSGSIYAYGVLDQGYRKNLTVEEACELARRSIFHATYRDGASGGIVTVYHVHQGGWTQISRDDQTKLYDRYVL
The experiment in a line: Trypanosoma cruzi proteasome chymotrypsin-like activity (TcProtChymo) assay. Note: in the data most compounds retested in dose-response had high values. The class given is functional. Particulars: 9.37 µM.

The species named for a further test is Homo sapiens. Description: To identify inhibition of the IFN signalling (Jak-Stat) pathway via expression of an eGFP reporter gene under the control of an IFN-stimulated response element (ISRE) containing MxA promoter. The class given is functional. The settings on record: 30 µM.
The target in test [7] is T4, Tyrosyl-tRNA synthetase, putative (Trypanosoma cruzi (strain CL Brener)) (UniProt Q4DSP6).
T4 sequence (whole entry): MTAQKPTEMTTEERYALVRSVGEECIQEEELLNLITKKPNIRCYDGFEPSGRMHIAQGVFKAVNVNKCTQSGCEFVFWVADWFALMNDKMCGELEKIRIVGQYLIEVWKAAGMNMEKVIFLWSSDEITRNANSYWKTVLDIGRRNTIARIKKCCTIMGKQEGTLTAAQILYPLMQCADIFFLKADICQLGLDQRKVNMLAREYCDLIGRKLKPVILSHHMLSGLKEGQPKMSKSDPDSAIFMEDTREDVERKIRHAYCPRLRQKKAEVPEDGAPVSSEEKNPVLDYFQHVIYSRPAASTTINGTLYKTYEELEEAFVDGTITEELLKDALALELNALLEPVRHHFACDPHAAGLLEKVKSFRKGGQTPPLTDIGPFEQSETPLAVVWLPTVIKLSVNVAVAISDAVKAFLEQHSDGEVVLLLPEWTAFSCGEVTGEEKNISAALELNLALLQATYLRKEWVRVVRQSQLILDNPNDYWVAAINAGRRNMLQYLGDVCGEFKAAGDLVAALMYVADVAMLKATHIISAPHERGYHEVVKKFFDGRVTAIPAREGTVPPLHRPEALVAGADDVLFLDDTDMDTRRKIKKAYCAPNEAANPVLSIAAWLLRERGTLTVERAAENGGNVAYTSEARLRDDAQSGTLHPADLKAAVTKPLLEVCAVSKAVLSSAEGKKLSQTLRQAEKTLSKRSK
Description: Trypanosoma cruzi tyrosyl tRNA synthetase (TcYRS) _High Tyrosine SOP. Note: in the data most compounds retested in dose-response had high values. It counts as functional. Particulars: 30 µM.

The target of test [8] is T4, Tyrosyl-tRNA synthetase, putative (Trypanosoma cruzi (strain CL Brener)). Description: Trypanosoma cruzi tyrosyl tRNA synthetase (TcYRS) SOP. It counts as functional. Particulars: 30 µM.
Test [9] concerns the target Chromo domain-containing protein 1 (Saccharomyces cerevisiae (strain ATCC 204508 / S288c) (Baker's yeast)) (UniProt P32657). Description: ScCHD-1 Enzyme Inhibition Assay. Note: in the data most compounds retested in dose-response had high values. It counts as functional. Particulars: 30 µM.

Chain of Chromo domain-containing protein 1 (Saccharomyces cerevisiae (strain ATCC 204508 / S288c) (Baker's yeast)) (P32657 whole entry, the tested form may be a part): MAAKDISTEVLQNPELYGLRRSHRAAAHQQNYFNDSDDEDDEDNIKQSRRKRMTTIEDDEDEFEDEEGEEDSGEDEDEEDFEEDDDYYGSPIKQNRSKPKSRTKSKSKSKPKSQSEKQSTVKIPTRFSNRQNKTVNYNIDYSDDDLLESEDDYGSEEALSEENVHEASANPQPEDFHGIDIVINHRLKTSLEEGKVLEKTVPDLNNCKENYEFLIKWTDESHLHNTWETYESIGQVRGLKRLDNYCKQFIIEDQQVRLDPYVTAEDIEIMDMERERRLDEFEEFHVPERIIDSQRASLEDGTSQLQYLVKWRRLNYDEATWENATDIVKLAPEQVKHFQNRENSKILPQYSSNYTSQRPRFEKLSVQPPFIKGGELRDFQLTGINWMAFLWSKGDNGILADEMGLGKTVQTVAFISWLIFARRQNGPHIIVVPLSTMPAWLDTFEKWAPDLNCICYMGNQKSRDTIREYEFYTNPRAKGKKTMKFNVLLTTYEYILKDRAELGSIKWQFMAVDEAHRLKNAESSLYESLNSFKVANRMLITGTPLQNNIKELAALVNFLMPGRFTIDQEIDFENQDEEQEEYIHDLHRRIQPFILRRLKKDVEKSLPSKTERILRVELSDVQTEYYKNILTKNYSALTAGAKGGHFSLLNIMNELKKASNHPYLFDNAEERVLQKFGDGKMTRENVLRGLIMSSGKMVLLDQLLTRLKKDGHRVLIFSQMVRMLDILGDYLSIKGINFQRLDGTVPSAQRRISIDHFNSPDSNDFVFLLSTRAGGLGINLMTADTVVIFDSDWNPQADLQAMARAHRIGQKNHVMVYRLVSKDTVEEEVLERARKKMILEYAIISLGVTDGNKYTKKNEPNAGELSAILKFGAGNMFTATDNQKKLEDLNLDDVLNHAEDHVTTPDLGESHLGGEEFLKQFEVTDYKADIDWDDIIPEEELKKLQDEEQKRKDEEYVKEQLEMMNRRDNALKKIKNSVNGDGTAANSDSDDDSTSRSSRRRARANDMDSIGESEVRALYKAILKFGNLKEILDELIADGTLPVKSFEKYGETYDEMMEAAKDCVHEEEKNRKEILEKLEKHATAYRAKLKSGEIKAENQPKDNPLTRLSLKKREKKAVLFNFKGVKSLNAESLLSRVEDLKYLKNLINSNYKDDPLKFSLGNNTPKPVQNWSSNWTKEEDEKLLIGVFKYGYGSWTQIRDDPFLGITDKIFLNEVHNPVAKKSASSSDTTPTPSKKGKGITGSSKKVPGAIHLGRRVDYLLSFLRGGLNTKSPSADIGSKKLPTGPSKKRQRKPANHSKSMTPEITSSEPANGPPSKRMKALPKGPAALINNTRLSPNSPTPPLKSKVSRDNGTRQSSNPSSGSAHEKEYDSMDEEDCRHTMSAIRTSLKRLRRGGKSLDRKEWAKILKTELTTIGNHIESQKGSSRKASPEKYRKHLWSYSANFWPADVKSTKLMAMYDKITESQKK

As for `CC(C)c1nn(C)c(Cl)c1CNCc1ccc2c(c1)OCCO2`, the Percent Effect was -4.72% in [1]; 10.5% in test [2]; 2.72% in test [3]; 8.57% in test [4]; 3.27% in the test on Trypanosoma cruzi; -5.04% in [5]. In addition, the Percent Effect in [6] was 2.28%; in the test filed under Homo sapiens, -34.1%; in [7], 5.42%; in test [8], 16.1%; in test [9] it was 0.827%.

Consider `CC(C)c1nc(C2CCCN2CC(=O)N2CCc3ccccc32)no1` (stereo not drawn), for which the Percent Effect was -3.88% in [1]; -7.89% in test [2]; 5.96% in test [3]; 5.77% in [4]; -2.82% with Trypanosoma cruzi; -1.15% in [5]. In addition, the Percent Effect was -2.51% in test [6]; -0.0405% in the test listed under Homo sapiens; -3.43% in test [7]; -4.88% in test [8]; 6.73% in test [9].

For `Cc1nn(-c2ccccc2)nc1C(=O)N1CCCC1c1cnn(C)c1` (stereo not drawn), the Percent Effect in [1] is -5.15%; in test [2], 0%; in test [3], -0.474%; in test [4] it was 2.1%; in the test with Trypanosoma cruzi, -2.32%; in test [5], -4.99%. Also, the Percent Effect amounted to 0.539% in [6]; 12.6% in the test filed under Homo sapiens; 2.97% in test [7]; 6.1% in test [8]; 7.07% in test [9].

In the case of `COc1cccc(NC(=O)N(CCO)Cc2ccsc2)c1`, the Percent Effect was -3.38% in [1]; -6.94% in [2]; 1.15% in [3]; -5.41% in test [4]; -4.96% with Trypanosoma cruzi; -4.42% in test [5]. The Percent Effect in test [6] is 12.3%; in the test filed under Homo sapiens, 11.8%; in [7], 3.16%; in [8], 5.13%; in test [9], -4.52%.

Take `CNc1cc2c(nn1)CCN(C(=O)c1cccc3c1OCO3)C2`: the Percent Effect in [1] is -5.03%; in test [2], 5.2%; in [3] it was -9.97%; in test [4], 7.76%; with Trypanosoma cruzi, 3.75%; in test [5], 2.49%. The Percent Effect is -5.07% in test [6]; -5.98% in the test listed under Homo sapiens; 4.85% in test [7]; 7.32% in test [8]; -2.55% in test [9].

Turning to `O=C(CCc1cscn1)NS(=O)(=O)c1ccc2c(c1)CCC2`, the Percent Effect in test [1] was -5.7%; in [2] it was 15.3%; in test [3], -13.9%; in [4], 36.9%; in the test on Trypanosoma cruzi it was 7.29%; in [5], 22.5%. Also, the Percent Effect in [6] is 3.33%; in the test listed under Homo sapiens, 5.07%; in [7], 3.16%; in test [8], 15.4%; in test [9] it was -4.74%.

For the compound `CCc1noc(C2CCCCN2C(=O)c2ccoc2C)n1` (stereo not drawn), the Percent Effect was -3.77% in [1]; 4% in [2]; -0.569% in test [3]; 3.61% in test [4]; -7.47% in the test on Trypanosoma cruzi; -4.05% in test [5]. For the same compound, the Percent Effect in test [6] is 13.9%; in the test filed under Homo sapiens, -6.22%; in [7], 1.06%; in [8] it was 5.13%; in test [9], -6.62%.

With `O=C(CN1CCCCC1Cn1cncn1)NCCC1=CCCCC1` (stereo not drawn), the Percent Effect in [1] was -9.27%; in [2] it was 7.59%; in test [3], -1.31%; in test [4] it was 4.8%; in the test with Trypanosoma cruzi it was -2.55%; in [5] it was -0.76%. Besides, the Percent Effect in test [6] was -4.5%; in the test filed under Homo sapiens, 30.9%; in test [7] it was 2.46%; in test [8] it was -3.8%; in test [9] it was -6.11%.
